Several values for one entry are separate records, joined by “and”; a condition that tells them apart may be missing. Identical values can stand only once. Inconclusive results are not listed. A structure can be active in one record and inactive in another. Activity calls are given as the source filed them. How the source made its calls, unless noted: active means hit-call score of the fitted dose curve at least 0.9, where 1 is the maximum; inconclusive means response in the unintended direction; inactive means score below 0.9.
What was measured:
[1] = TOX21_p53_BLA_p3_viability: Viability Assessment in the Tox21 HCT-116 p53 Agonism Beta-lactamase Assay, Phase 3 (AID 2283593);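 further: cells exposed to compound for 16 h before reading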
How it was run: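 HCT116 cells, 4000/well, dosed 5 h after plating by pin transfer (217-fold dilution from DMSO stock) and incubated 16 h at 37C, 5% CO2. Viability read as ATP luminescence with CellTiter-Glo after 30 min at room temperature.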

[2] = target: Cellular tumor antigen p53 (Homo sapiens) (UniProt P04637); test: TOX21_p53_BLA_p3_ratio: Tox21 HCT-116 p53 Agonism Beta-lactamase Assay, Ratio, Phase 3 (AID 2283596)
Cellular tumor antigen p53 (Homo sapiens), sequence (P04637 whole entry, looked up): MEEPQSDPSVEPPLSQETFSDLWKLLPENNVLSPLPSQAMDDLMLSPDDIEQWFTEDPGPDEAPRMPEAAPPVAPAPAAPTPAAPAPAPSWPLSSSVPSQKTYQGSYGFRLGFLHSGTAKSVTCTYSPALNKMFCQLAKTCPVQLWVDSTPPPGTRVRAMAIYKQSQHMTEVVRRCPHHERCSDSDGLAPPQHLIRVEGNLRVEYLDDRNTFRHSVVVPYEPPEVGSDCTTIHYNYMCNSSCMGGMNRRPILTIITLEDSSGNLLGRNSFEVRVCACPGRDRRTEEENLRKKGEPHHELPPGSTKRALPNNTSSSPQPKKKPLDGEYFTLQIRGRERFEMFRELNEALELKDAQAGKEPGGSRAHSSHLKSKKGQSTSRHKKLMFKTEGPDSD
How it was run: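 Cells were seeded at 4000/well, rested 5 h at 37C, then dosed with DMSO compound solutions (217-fold dilution) for 16 h. CCF4-AM substrate was loaded for 2 h at room temperature, and the 460/530 nm emission ratio was fitted for gain of signal versus DMSO.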

[3] = TOX21_p53_BLA_p4_viability: Viability Assessment in the Tox21 HCT-116 p53 Agonism Beta-lactamase Assay, Phase 4 (AID 2283597);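 further: hits lower the luminescence signal meaning cytotoxicity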
How it was run: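 Readout: ATP luminescence (CellTiter-Glo), measured 30 min after reagent addition at RT. The reagent followed a 2 h CCF4-AM incubation, and the cells had been exposed to compound for 16 h at 37C.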

[4] = target: Cellular tumor antigen p53 (Homo sapiens) (UniProt P04637); test: TOX21_p53_BLA_p5_ratio: Tox21 HCT-116 p53 Agonism Beta-lactamase Assay, Ratio, Phase 5 (AID 2283599)
How it was run: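 HCT-116 p53-bla cells (4000/well) plated 5 h, dosed with compound (217-fold DMSO dilution) for 16 h at 37 C; CCF4-AM substrate 2 h at room temperature. Activity is the 460/530 nm emission ratio (405 nm excitation), fitted in gain-of-signal direction versus DMSO.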

[5] = TOX21_p53_BLA_p5_viability: Viability Assessment in the Tox21 HCT-116 p53 Agonism Beta-lactamase Assay, Phase 5 (AID 2283600)
How it was run: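 Workflow: seed 4000 cells per well, wait 5 h, add compounds (DMSO, 217-fold dilution), incubate 16 h, load CCF4-AM 2 h, add CellTiter-Glo, read luminescence after 30 min.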

[6] = target: Cellular tumor antigen p53 (Homo sapiens) (UniProt P04637); test: TOX21_p53_BLA_p4_ratio: Tox21 HCT-116 p53 Agonism Beta-lactamase Assay, Ratio, Phase 4 (AID 2283601)
How it was run: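 HCT-116 p53 beta-lactamase reporter cells (4000/well) preincubated 5 h, then compound (217-fold dilution of DMSO stock) for 16 h at 37C. CCF4-AM substrate added 2 h at room temperature; 460/530 nm emission ratio fitted upward versus DMSO.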

[7] = Tanguay_ZF_120hpf_MORT_legacy: (Legacy) Oregon State University Tanguay Lab 120 Hour Post-fertilization zebrafish Assay for Mortality (AID 2283633);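 on AC50: fitted as increase in binary mortality versus DMSO negative control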
How it was run: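 5D WT zebrafish, chorion removed 4 hpf; 1 embryo/well from 6 hpf; static exposure to 120 hpf, 28C, dark, sealed. Final DMSO 0.64%. Readout: binary mortality, brightfield, 24 + 120 hpf; DMSO as negative control.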

[8] = Tanguay_ZF_120hpf_YSE_legacy: (Legacy) Oregon State University Tanguay Lab 120 Hour Post-fertilization zebrafish Assay for Yolk Sac Edema (AID 2283634)
How it was run: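 Dechorionate (pronase, 4 hpf) → place one 6 hpf embryo per well → static compound exposure, sealed and foil-covered, 28C, to 120 hpf → record yolk sac edema as present or absent. Final DMSO 0.64%.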

[9] = Tanguay_ZF_120hpf_AXIS_legacy: (Legacy) Oregon State University Tanguay Lab 120 Hour Post-fertilization zebrafish Assay for Body Axis Malformation (AID 2283635);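 on AC50: potency for an increased fraction of larvae scored with body axis malformation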
How it was run: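 Chorion is removed with pronase at 4 hpf, then single 6 hpf embryos are dosed (final DMSO 0.64%) and held statically at 28C in sealed, foil-covered plates. At 120 hpf body axis malformation is recorded as present or absent.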

[10] = Tanguay_ZF_120hpf_EYE_legacy: (Legacy) Oregon State University Tanguay Lab 120 Hour Post-fertilization zebrafish Assay for Eye Malformation (AID 2283636)
How it was run: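 5D wild-type embryos, pronase-dechorionated at 4 hpf; static exposure 6–120 hpf, 28C, dark; DMSO 0.64% final; 5uM trimethyltin chloride positive control. Binary eye-defect scoring at 120 hpf; dead embryos not scored.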

[11] = Tanguay_ZF_120hpf_SNOU_legacy: (Legacy) Oregon State University Tanguay Lab 120 Hour Post-fertilization zebrafish Assay for Snout Malformation (AID 2283637)
How it was run: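 Binary brightfield scoring of snout malformation at 120 hpf. Dechorionated 5D wild-type embryos, one per well, static exposure from 6 hpf at 28C, sealed and dark; final DMSO 0.64% (vol/vol), DMSO as baseline; 5uM trimethyltin chloride positive control.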

[12] = Tanguay_ZF_120hpf_JAW_legacy: (Legacy) Oregon State University Tanguay Lab 120 Hour Post-fertilization zebrafish Assay for Jaw Malformation (AID 2283638)
How it was run: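 Steps: dechorionate 4 hpf embryos (pronase); plate 1/well at 6 hpf; add test chemical, 0.64% DMSO final; seal, cover, hold at 28C statically to 120 hpf; score jaw defect presence/absence microscopically. Dead embryos not scored.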

[13] = Tanguay_ZF_120hpf_OTIC_legacy: (Legacy) Oregon State University Tanguay Lab 120 Hour Post-fertilization zebrafish Assay for Otic Vesicle Malformation (AID 2283639)
How it was run: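 Binary scoring of otic vesicle defects at 120 hpf in zebrafish (Tropical 5D) held under static exposure at 28C, sealed and shaded, with final DMSO 0.64%. Embryos dying by 24 or 120 hpf excluded; fitted positively against DMSO.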

[14] = Tanguay_ZF_120hpf_PE_legacy: (Legacy) Oregon State University Tanguay Lab 120 Hour Post-fertilization zebrafish Assay for Pericardial Edema (AID 2283640);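 on AC50: potency for increased incidence of pericardial edema versus DMSO baseline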
How it was run: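 Embryos from wild-type 5D adults were staged, then dosed in 0.64% DMSO. They were kept sealed in the dark at 28C until 120 hpf. Pericardial edema was then recorded as present or absent.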

[15] = Tanguay_ZF_120hpf_PFIN_legacy: (Legacy) Oregon State University Tanguay Lab 120 Hour Post-fertilization zebrafish Assay for Pectoral Fin Malformation (AID 2283648);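 further: each larva judged yes or no for fin defect by brightfield with dead larvae skipped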
How it was run: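 Binary pectoral fin malformation call at 120 hpf by brightfield microscopy; 5D wild-type zebrafish, chorion removed at 4 hpf, one embryo per well from 6 hpf, static exposure at 28C; DMSO (0.64% final) as baseline.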

[16] = Tanguay_ZF_120hpf_CFIN_legacy: (Legacy) Oregon State University Tanguay Lab 120 Hour Post-fertilization zebrafish Assay for Caudal Fin Malformation (AID 2283649)
How it was run: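 Binary presence or absence of caudal fin malformation at 120 hpf, read by brightfield microscopy, with DMSO as baseline. Larvae came from 5D wild-type embryos exposed statically from 6 hpf at 28C after pronase dechorionation.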

[17] = Tanguay_ZF_120hpf_PIG_legacy: (Legacy) Oregon State University Tanguay Lab 120 Hour Post-fertilization zebrafish Assay for Pigmentation Malformation (AID 2283650);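 further: dechorionated Tropical 5D zebrafish embryos exposed singly from 6 to 120 hpf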
How it was run: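 Brightfield scoring of pigmentation malformation at 120 hpf, recorded as binary present/absent per larva. Exposure: dechorionated 5D wild-type embryos, one per well, static from 6 hpf at 28C, final DMSO 0.64% (vol/vol). Dead embryos not scored.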

[18] = Tanguay_ZF_120hpf_CIRC_legacy: (Legacy) Oregon State University Tanguay Lab 120 Hour Post-fertilization zebrafish Assay for Circulatory Malformation (AID 2283651)
How it was run: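 Binary circulatory malformation call at 120 hpf by brightfield imaging of zebrafish larvae; chorion removed at 4 hpf, static exposure from 6 hpf in sealed dark plates at 28C, final DMSO 0.64%; non-mortality endpoints skipped if embryo died.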

[19] = Tanguay_ZF_120hpf_SOMI_legacy: (Legacy) Oregon State University Tanguay Lab 120 Hour Post-fertilization zebrafish Assay for Somite Malformation (AID 2283647)
How it was run: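 Read-out: presence or absence of somite malformation in 120 hpf larvae, gain-of-signal relative to DMSO baseline. Embryos lacked chorion (pronase, 4 hpf) and were exposed statically from 6 hpf at 28C; dead larvae not scored.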

[20] = read-out: kallikrein-3 (KLK3), KLK3 (gene 354); test: LTEA_HepaRG_KLK3: Life Technologies and Expression Analysis (LTEA) Assay for kallikrein-3 (KLK3) using HepaRG (AID 2283652; active means hit-call score of the fitted dose curve at least 0.9, where 1 is the maximum; inactive means score below 0.9); conditions: mRNA level, 48 h; actives raise or lower the signal
How it was run: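 KLK3 transcript levels were measured by TaqMan qRT-PCR with normalisation to three housekeeping genes. HepaRG cultures received chemicals for 48 h at up to 100 uM (half-log, 8 points, 0.5% DMSO vehicle), fitted in both directions against DMSO.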

Measured: AC50

COP(=S)(OC)Oc1ccc(SC)c(C)c1
not listed: [19] | [20]
inactive: all other assays above

ClC1C(Cl)C(Cl)C(Cl)C(Cl)C1Cl (stereo not given)
active: [3] 72.6 µM | [4] 86.7 µM
inactive: [1] | [2] | [3] | [4] | [5] | [6] | [7] | [8] | [9] | [10] | [11] | [12] | [13] | [14] | [19] | [15] | [16] | [17] | [18]

CC[C@H](C)[C@H]1O[C@]2(C=C[C@@H]1C)C[C@@H]1C[C@@H](C/C=C(\C)[C@@H](O[C@H]3C[C@H](OC)[C@@H](O[C@H]4C[C@H](OC)[C@@H](O)[C@H](C)O4)[C@H](C)O3)[C@@H](C)/C=C/C=C3\CO[C@@H]4[C@H](O)C(C)=C[C@@H](C(=O)O1)[C@]34O)O2 (tested in a mixture with another compound)
active: [1] 15.9 µM | [2] 28.7 µM | [3] 6.67 µM and 35.5 µM | [4] 31.4 µM | [5] 7.91 µM and 42.1 µM | [7] 13.9 µM | [9] 8.9 µM | [11] 0.934 µM | [14] 0.808 µM
inactive: [1] | [4] | [6] | [8] | [10] | [12] | [13] | [19] | [15] | [16] | [17] | [18]

CC(C)OC(=O)Nc1cccc(Cl)c1
active: [11] 34.2 µM | [14] 37.7 µM
not listed: [5] | [12] | [18] | [20]
inactive: all other assays above

O=[N+]([O-])c1c(Cl)c(Cl)c(Cl)c(Cl)c1Cl
not listed: [7] | [20]
inactive: all other assays above

Cc1[nH]c(=O)n(C(C)(C)C)c(=O)c1Cl
not listed: [1] | [2] | [3] | [4] | [5] | [6] | [9] | [20]
inactive: all other assays above

COP(=O)(OC)OC=C(Cl)Cl
not listed: [1] | [2] | [3] | [4] | [5] | [6] | [12] | [20]
inactive: all other assays above

CC(C)N(C(=O)COc1nnc(C(F)(F)F)s1)c1ccc(F)cc1
not listed: [1] | [6] | [9] | [13] | [20]
inactive: all other assays above

Clc1ccccc1-c1nnc(-c2ccccc2Cl)nn1
inactive: [7] | [8] | [9] | [10] | [12] | [13] | [15] | [17] | [18]

CC1(C)C(C=C(Cl)Cl)C1C(=O)OC(C#N)c1ccc(F)c(Oc2ccccc2)c1 (stereo not given)
not listed: [2] | [13] | [19]
inactive: all other assays above

CNC(=O)CSP(=S)(OC)OC
inactive: [8] | [9] | [10] | [11] | [12] | [13] | [14] | [15] | [16] | [18]

COC(=O)c1ccccc1CS(=O)(=O)NC(=O)Nc1nc(OC)cc(OC)n1
inactive: [1] | [5] | [6]

CCCN(CCC)c1c([N+](=O)[O-])cc(C(F)(F)F)cc1[N+](=O)[O-]
inactive: [7] | [8] | [9] | [10] | [11] | [12] | [19] | [15] | [16] | [17] | [18]

O=C(NC(=O)c1c(F)cccc1F)Nc1ccc(OC(F)(F)C(F)OC(F)(F)F)c(Cl)c1 (stereo not given)
not listed: [1] | [2] | [3] | [4] | [5] | [6] | [9] | [20]
inactive: all other assays above

— PubChem BioAssay (EPA / NIEHS)
